Test systems include DU-145 prostate; K-562 leukemia; MALME-3M melanoma; MDA-MB-231 breast; RXF 393 renal; SF-268 CNS; SF-295 CNS; SF-539 CNS; UACC-257 melanoma; M14 melanoma; HCT-15 colon; HT29 colon; U251 CNS; PC-3 prostate; SK-MEL-5 melanoma; UACC-62 melanoma; LOX IMVI melanoma; SK-MEL-28 melanoma; SNB-19 CNS.
Experiment in all cases: NCI-60 one-dose screen, 48 h (100 = growth as untreated, 0 = no growth, -100 = all killed)
What all share (conditions): 10 µM unless noted

The panel holds about 83,000 compounds, 20% with a hit somewhere; the sample as a whole holds those more often.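 Cells were grown in 96-well plates and exposed to the test compound at a single concentration for 48 hours; results are reported as percent growth, with values below 10 considered active.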 A number with no mark means an inactive call. Active and inactive are the calls of the source.

Turning to `COc1ccc2c(c1)c(-c1nc(-c3c[nH]c4ncccc34)cs1)cn2CCO`, the growth in the assay with DU-145 prostate is 56.5%; in the assay on K-562 leukemia, 43.5%; with MALME-3M melanoma it was 75.9%; with MDA-MB-231 breast, 51.5%; in the assay on RXF 393 renal it was 30.1%; in the assay with SF-268 CNS, 66.6%. The growth in the assay on SF-295 CNS is 57.9%; in the assay with SF-539 CNS, 50%; with UACC-257 melanoma it was 91%; in the assay with M14 melanoma, 59.3%; with HCT-15 colon, 32%; with HT29 colon, 54.5%. Further, the growth in the assay with U251 CNS is 53.2%; with PC-3 prostate it was 49%; in the assay on SK-MEL-5 melanoma it was 58.4%; with UACC-62 melanoma, 58.4%; in the assay on LOX IMVI melanoma, 42.8%; with SK-MEL-28 melanoma it was 78.5%.
On to `C/C(Cc1ccc(Cl)cc1)=C(\c1ccc(OCCCN(C)C)cc1)c1ccc(OC(=O)Cc2ccccc2)cc1`, for which the growth in the assay with DU-145 prostate was 106%; in the assay with K-562 leukemia, 91.8%; in the assay with MALME-3M melanoma, 111%; in the assay on MDA-MB-231 breast it was 108%; with RXF 393 renal, 109%; in the assay on SF-268 CNS it was 97.6%. Besides, the growth is 100% in the assay on SF-295 CNS; 105% in the assay on SF-539 CNS; 103% in the assay with UACC-257 melanoma; 109% in the assay with M14 melanoma; 103% with HCT-15 colon; 78.8% in the assay on HT29 colon. In addition, the growth in the assay on SNB-19 CNS is 105%; in the assay with U251 CNS, 112%; in the assay on PC-3 prostate, 96.5%; with SK-MEL-5 melanoma, 102%; in the assay with UACC-62 melanoma, 105%; with LOX IMVI melanoma, 99.2%. Moreover, in the assay on SK-MEL-28 melanoma, the growth was 103%.
On to `Cc1ccc(C2CC(c3nc(-c4ccc(Cl)cc4)oc3C)=NN2C(=O)c2ccncc2)cc1` (configuration not stated), for which the growth with DU-145 prostate was 93.1%; in the assay with K-562 leukemia, 84.2%; in the assay on MALME-3M melanoma, 90.9%; in the assay with MDA-MB-231 breast, 71.6%; with RXF 393 renal it was 74.8%; in the assay with SF-268 CNS it was 81.6%. Also, the growth was 87.9% in the assay on SF-295 CNS; 89.5% in the assay with SF-539 CNS; 97.1% in the assay on UACC-257 melanoma; 93.8% in the assay with M14 melanoma; 83.7% in the assay with HCT-15 colon; 86.9% in the assay with HT29 colon. Further, the growth in the assay on SNB-19 CNS is 77.2%; in the assay on PC-3 prostate, 73.2%; in the assay on SK-MEL-5 melanoma it was 92.4%; in the assay with UACC-62 melanoma, 72.3%; in the assay on LOX IMVI melanoma it was 86%; with SK-MEL-28 melanoma, 92.4%.
In the case of `CCN(CC)CCN1C(=O)c2c(c(C)c3c(oc4ccc(O)cc43)c2C)C1=O`, the growth was 0.0633% (active) in the assay on DU-145 prostate; 6.29% (active) in the assay with K-562 leukemia; 73.3% in the assay on MALME-3M melanoma; -28.7% (active) in the assay with MDA-MB-231 breast; 98.2% in the assay on RXF 393 renal; 37.1% in the assay on SF-268 CNS. Further, the growth in the assay with SF-295 CNS is 89.7%; with SF-539 CNS it was -99.5% (active); in the assay with UACC-257 melanoma it was 93.1%; with M14 melanoma, 38.3%; in the assay with HCT-15 colon, 10.5%; with HT29 colon, 67.9%. Also, the growth with SNB-19 CNS is 24.7%; with U251 CNS, -23.8% (active); in the assay on PC-3 prostate, 49.7%; with SK-MEL-5 melanoma, 77.2%; in the assay on UACC-62 melanoma, 56.6%; with LOX IMVI melanoma it was -94.1% (active). Further, the growth in the assay on SK-MEL-28 melanoma is 72.2%.
Take `CCSc1oc(C)nc1[P+](c1ccccc1)(c1ccccc1)c1ccccc1`: the growth is 29.5% with DU-145 prostate; 19.8% with K-562 leukemia; 31.1% with MALME-3M melanoma; 49.1% with MDA-MB-231 breast; 50.9% in the assay with RXF 393 renal; 25% with SF-268 CNS. For the same compound, the growth was 35.1% in the assay with SF-295 CNS; 59.1% with SF-539 CNS; 11.8% in the assay on UACC-257 melanoma; 33.1% in the assay on M14 melanoma; 92.1% with HCT-15 colon; 16.7% with HT29 colon. Besides, the growth in the assay on SNB-19 CNS was 19.3%; with U251 CNS it was 20.2%; in the assay with PC-3 prostate, 19.6%; with SK-MEL-5 melanoma it was 1.8% (active); in the assay on UACC-62 melanoma, 28.7%; with LOX IMVI melanoma, 25.7%. The growth with SK-MEL-28 melanoma is 65.5%.
For the compound `O=C1/C(=C/c2ccc(O)c(O)c2)COc2ccc(-c3ccccc3)cc21`, the growth in the assay on DU-145 prostate is 26.5%; in the assay with K-562 leukemia, 15.3%; in the assay on MALME-3M melanoma, 41.2%; in the assay on MDA-MB-231 breast it was 12.9%; in the assay on RXF 393 renal it was 16.5%; in the assay with SF-268 CNS, 49.4%. Further, the growth is 42.5% with SF-295 CNS; 9.83% (active) with SF-539 CNS; 30.4% in the assay with UACC-257 melanoma; 45.9% with M14 melanoma; -31.2% (active) with HCT-15 colon; 15% with HT29 colon. For the same compound, the growth was 56.2% in the assay with SNB-19 CNS; 22.3% in the assay on U251 CNS; 23.2% in the assay on SK-MEL-5 melanoma; -13.6% (active) in the assay on UACC-62 melanoma; 4.79% (active) in the assay on LOX IMVI melanoma; -11.5% (active) in the assay with SK-MEL-28 melanoma.
Consider `COCCn1cc(-c2csc(-c3c[nH]c4ccc(Br)cc34)n2)c2cccnc21`, for which the growth is 46.7% with DU-145 prostate; 0.0972% (active) in the assay on K-562 leukemia; 53.1% in the assay on MALME-3M melanoma; 4.45% (active) with MDA-MB-231 breast; 58.9% in the assay on RXF 393 renal; 44.3% in the assay with SF-268 CNS. Further, the growth was 17.7% in the assay with SF-295 CNS; 45.5% in the assay with SF-539 CNS; 28.9% with UACC-257 melanoma; 14.3% with M14 melanoma; 13.1% in the assay on HCT-15 colon; 18.2% in the assay with HT29 colon. The growth was 55.6% in the assay with SNB-19 CNS; 36.5% in the assay on U251 CNS; 16% in the assay with PC-3 prostate; 19.9% in the assay with SK-MEL-5 melanoma; 44.7% in the assay on UACC-62 melanoma; -10.7% (active) in the assay on LOX IMVI melanoma.
Turning to `COc1cc(Cl)c(C)cc1NC(=O)c1cc2ccccc2cc1O`, the growth with DU-145 prostate is 26.4%; in the assay with K-562 leukemia it was 14.5%; in the assay on MALME-3M melanoma, -8.31% (active); in the assay with MDA-MB-231 breast it was -23.8% (active); in the assay with RXF 393 renal, 11.7%; in the assay on SF-268 CNS, 24%. For the same compound, the growth is -15.1% (active) in the assay on SF-295 CNS; 22.1% in the assay with SF-539 CNS; -1.4% (active) in the assay on UACC-257 melanoma; 24.1% with M14 melanoma; 9.39% (active) with HCT-15 colon; 37.8% with HT29 colon. The growth in the assay on U251 CNS was 6.67% (active); in the assay with PC-3 prostate it was 2.12% (active); in the assay on SK-MEL-5 melanoma, -35.1% (active); in the assay on UACC-62 melanoma, 14.2%; in the assay with LOX IMVI melanoma, 2.44% (active); in the assay with SK-MEL-28 melanoma, 36.5%.

(Values after PubChem BioAssay (NCI).)
